Bioassay records (PubChem)
Sampled rows, rich in hits. Any-hit rate of the full collection: about 2.3%.
TWEAK Fn14 block – inhibitors of TWEAK-Fn14 signaling, primary screen, luciferase reporter cells, uHTS. AID 1159606, 2016. hit rate 2% among 360,000. TWEAK-stimulated Fn14 reporter cells, luciferase luminescence, 8 h. inhibition, % at 10 µM; in the data active = inhibition above about 50%
hiPSC survival – enhancers of single-cell hiPSC survival, primary screen, ATPlite luminescence. hit rate 0.044% among 360,000. 100% = ROCK inhibitor wells, 0% = DMSO. survival enhancement, % at 20 µM; in the data active = survival enhancement above about 18%;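 note: cells exposed to compounds for 16 hours before the ATP read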
CF NFkB inh – inhibitors of PAF-induced NF-kB signaling, primary screen, cell-based, GFP fluorescence, uHTS | KKLEB NF-kB-GFP reporter, GFP fluorescence overnight | inhibition, % at 5 µM | hit rate 0.86% among 360,000 | AID 588850, 2011;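 active = at least 50% inhibition at 5 µM, scaled per plate between neutral and stimulator controls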;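 note: PAF is a Pseudomonas aeruginosa culture filtrate used as stimulus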
KKLEB cytotox – cytotoxicity in KKLEB CF airway cells, primary screen, cytotoxicity control for CF NF-kB inhibitor project, cell-based, uHTS, fluorescence assay plates; hit rate 0.36% among 360,000; activity change (cytotoxicity), % at 5 µM; KKLEB CF airway cells viability, ATPlite luminescence, overnight; active compounds read low; cells stimulated with P. aeruginosa culture filtrate;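 active = corrected activity change at or below -50% at 5 µM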
LGR2 antag – inhibitors of bursicon-induced LGR2 CRE-luciferase signal, primary screen, cell-based, HEK293, CRE-luciferase reporter, bursicon stimulation. inhibition, % at 9.99 µM. hit rate 0.35% among 380,000. bursicon-stimulated, 4 h. Drosophila bursicon receptor LGR2 (rickets);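 active = drop in luminescence signal, shown as inhibition above about 50% in the replicate tests, limit read from the data, passing the limit was not always enough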;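 note: agonist challenge used bursicon conditioned medium at about half maximal strength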
HIF-2a block – HIF-2a reporter inhibitors, primary screen, luminescence, 786-0 RCC cells; 786-0 RCC cells HIF-2a reporter, luciferase luminescence, overnight; inhibition, % at 18.8 µM; hit rate 0.72% among 360,000;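 active = inhibition of the luminescence signal of 40% or more relative to plate controls, in a single-dose primary screen at 18.75 µM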
Numbers stand for hits; – = inactive; · = not tested or not shown.

SMILES	TWEAK Fn14 block	hiPSC survival	CF NFkB inh	KKLEB cytotox	LGR2 antag	HIF-2a block
O=C(Nc1ccc(NC(=O)c2ccco2)cc1)c1ccc2c(c1)OCO2	67.6	–	–	–	–	–
CCOC(=O)C1(CCCc2ccccc2)CCN(C2CCSCC2)CC1	55	–	–	–	–	–
CCCOC(c1ccccc1)(c1ccc(C(F)(F)F)cc1)C(Oc1nc(C)cc(C)n1)C(=O)O (configuration not stated)	61	–	–	–	–	–
CO[C@@H]1CN(C)C(=O)c2cc(NC(=O)c3ccccc3)ccc2OC[C@H](C)N(C)C[C@@H]1C	·	·	·	·	–	·
CC(=O)N(C)C[C@H]1Oc2cc(C#Cc3ccccc3F)ccc2S(=O)(=O)N([C@H](C)CO)C[C@H]1C	·	·	·	·	–	·
CC1CC(C)(C)NC(=S)N1CCCC(=O)Nc1ccc(Cl)cc1 (configuration not stated)	–	–	–	–	–	–
C[C@H]1CN([C@@H](C)CO)C(=O)c2cccc(NS(=O)(=O)c3cn(C)cn3)c2O[C@@H]1CN(C)C	·	·	·	·	–	·
CCN(CC)S(=O)(=O)c1cccc(NC(=O)COC(=O)c2[nH]c(C)c(C(C)=O)c2C)c1	65.0	–	–	–	–	–
O=C(N[C@@H]1C/C=C\C[C@H](CC(=O)N(CCO)Cc2ccccc2)C(=O)NC[C@@H](c2ccccc2)OC1=O)OCC1c2ccccc2-c2ccccc21	–	–	–	–	–	–
C/C=C/c1ccc2c(c1)O[C@@H](CN(C)C(=O)Cc1ccccc1)[C@H](C)CN([C@H](C)CO)S2(=O)=O	·	·	·	·	–	·
COc1ccc2c3c(n(C)c2c1)[C@H](CO)N(C(=O)c1cccnc1)CC31CCN(C(=O)c2cccnc2)CC1	·	·	·	·	–	·
O=C(C[C@@H]1CC[C@H]2[C@@H](COC[C@H](O)CN2C(=O)c2ccncc2)O1)NCc1ccc(-c2ccccc2)cc1	·	·	·	·	–	·
c1ccc(C[n+]2cccc(-c3ccccc3)c2)cc1	91	–	–	–	–	–
COC(=O)c1ccc2nc(-c3cccc(N)c3)cn2c1	95	–	–	–	85	–
CC(=O)NCCc1ccc(C(=O)COC(=O)c2cccs2)cc1	61	–	–	–	·	–
CCC(=O)N(CC)C1=C(O)c2ccccc2C(=O)C1=O	–	–	–	–	–	–
C[C@@H]1CCCCO[C@@H](CN(C)C(=O)Nc2ccc(C(F)(F)F)cc2)[C@H](C)CN([C@H](C)CO)C(=O)c2cc(NC(=O)c3ccncc3)ccc2O1	·	·	·	·	–	·
O=C(Nc1sc2c(c1C(=O)O)CCCC2)c1ccc(F)cc1	–	–	–	–	–	–
Cc1ccc(Nc2nc(CSc3nnc(-c4ccc(F)cc4)n3C)cs2)cc1	64.0	–	–	–	–	–
COc1ccc(OC)c2c1C(=O)C(Cl)=C(Cl)C2=O	93.6	–	89.6	-54.5	89.7	94.1
CSc1ncc(Cl)c(C(=O)Nc2cccc(C)c2)n1	–	–	–	–	–	–
COc1ccc(N=C2C(=Nc3ccc(OC)cc3)N(c3ccc(OC)cc3)C(=S)N2C(=O)c2ccc(OC)cc2)cc1	–	–	–	–	·	–
CCCn1c(=S)[nH]c2sc3c(c2c1=O)CCCC3	–	–	–	–	–	–
CN1CCN(CC(=O)N2N=C(c3cccs3)CC2c2ccco2)CC1 (configuration not stated)	–	–	–	–	–	–
O=C(O)c1cccc(NC(=S)N/N=C/c2ccccn2)c1	–	–	–	–	72	–
SMILES	TWEAK Fn14 block	hiPSC survival	CF NFkB inh	KKLEB cytotox	LGR2 antag	HIF-2a block
CC(C)CC#Cc1ccc2c(c1)O[C@H](CN(C)C(=O)CN(C)C)[C@@H](C)CN([C@@H](C)CO)S2(=O)=O	·	·	·	·	–	·
O=C(CNc1cccc2ccccc12)N/N=C/c1ccc([N+](=O)[O-])o1	56	–	–	–	–	–
CO[C@@H]1CN(C)C(=O)c2cc(NS(C)(=O)=O)ccc2OC[C@@H](C)N(Cc2ccccn2)C[C@@H]1C	·	·	·	·	–	·
Cc1ccc(N=Nc2ccc3ccccc3c2O)cc1	95	–	–	-63	–	–
O=C(Nc1ccccc1)C1=C[C@@H](C2CCCCC2)C[C@@H](OCc2ccc(CO)cc2)O1	57	–	–	–	–	–
O=C(C[C@H]1CC[C@H](NS(=O)(=O)c2ccc(F)cc2)[C@@H](CO)O1)N1CCc2ccccc2C1	·	·	·	·	–	·
O=C(Nc1ccc([N+](=O)[O-])cc1)c1ccc(S(=O)(=O)N2CCCC2)cc1	–	–	–	–	–	–
C[C@H]1CN([C@@H](C)CO)C(=O)c2cc(C#CCN(C)C)cnc2O[C@@H]1CN(C)C(=O)CN1CCOCC1	·	·	·	·	–	·
COc1cc(NC(=O)c2cccs2)c(C(=O)OCC(=O)c2cc(C)n(-c3ccc(F)cc3)c2C)cc1OC	90.1	–	–	–	–	–
COC(=O)c1ccc(/C=C/C(=O)c2cccc(OC)c2)cc1	–	–	–	–	–	–
CC(=O)NCCNC(=O)c1ccc(CSc2nc3ccccc3s2)cc1	85.0	–	–	–	66.9	–
O=C(c1ccc(Cl)c([N+](=O)[O-])c1)N1CCN(c2ccccn2)CC1	–	–	–	–	–	–
Cc1nc2cc(NC(=O)c3ccc(S(=O)(=O)N(C)c4ccccc4)cc3)ccc2o1	74	–	–	–	–	–
CCN1/C(=C/C=C/c2sc3ccccc3[n+]2CC)Sc2ccccc21	96.0	–	–	–	·	–
O=S(=O)(Nc1ccc2c(c1)OCCO2)c1cccc2nsnc12	95.3	–	–	–	–	–
CC(=O)c1ccc(N=Nc2ccc(N)cc2)cc1	69	–	–	–	64	–
CC(NC(=O)CCNS(=O)(=O)c1cccc2nsnc12)c1ccccc1 (configuration not stated)	54.1	–	–	–	–	–
Cc1ccc(S(=O)(=O)Nc2ccc(Br)cc2C(NCC(=O)O)c2ccccc2)cc1 (configuration not stated)	–	–	–	–	–	–
Cc1ccccc1S(=O)(=O)NCC[C@H]1CC[C@@H](NC(=O)Nc2cccc(Cl)c2)[C@@H](CO)O1	·	·	·	·	–	·
COc1ccc2c3c([nH]c2c1)[C@H](CO)N(C(=O)Nc1ccc(F)cc1)CC31CN(Cc2nccs2)C1	·	·	·	·	–	·
CCOC(=O)c1sc(NC(=O)CSc2nnnn2-c2ccc(C)cc2)c(C(=O)OCC)c1C	–	–	–	–	·	–
COc1ccc(C(C)(C)C)cc1NC(=O)CCNC(=O)c1ccco1	91.4	–	–	–	–	–
COc1ccc(Nc2nc3ccc(OC)cc3s2)cc1	–	–	–	–	–	–
Cc1ccccc1CN(C)CCS(=O)(=O)c1cc(Cl)ccc1Cl	65	–	–	–	–	–
CC1CC(C)(C)Nc2ccc(N=O)cc21 (configuration not stated)	80	–	71	–	–	–
COc1ccc(NC(=O)c2ccc(-c3ccc(-c4noc(C)n4)cc3C)cc2)cc1N1CCN(C)CC1	–	–	–	–	104	–
